Source: PubChem BioAssay (Tox21)
Where “and” joins values, the source holds several entries; their conditions need not be identical. Identical values can stand only once. Inconclusive results are not listed. A call without a number means that no potency is given here. More than one record can exist for a structure, and the calls need not agree. Calls of active or inactive are those of the source. Unless noted, calls follow the shape of the dose curve; as a rule, active = well fitted curve in the direction sought with a large enough effect in the repeat runs; inconclusive = weak or mixed curves; inactive = no such curve, though single readings can be large; an effect the other way counts as inactive or inconclusive. Positions of bridges follow the written chain, without caps; N, C: chain ends. Non-standard residues stand in square brackets, D forms with d. Residues, ends and D or L forms follow the SMILES beside them. *: point of attachment. X1 = CC[C@@H](C)[C@@H](N)C1=N[C@H](C(=O)*)CS1; d(aIle) = CC[C@H](C)[C@@H](N)C(=O)O; dOrn = NCCC[C@@H](N)C(=O)O; Orn = NCCC[C@H](N)C(=O)O

How the values were obtained:
[1] = qHTS assay for small molecule agonists of the p53 signaling pathway (AID 651631; calls by dose curve; also: nearly all actives have a fitted effect of over 15% in size; also: potency is read from the fitted curve at half-maximal effect)
Outline: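 Testing took place in human colorectal HCT-116 cells with stable p53RE-driven beta-lactamase. After 16 h of compound exposure at 37 °C, a FRET substrate was added and fluorescence recorded 2 h later.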

[2] = qHTS assay for small molecules that induce genotoxicity in human embryonic kidney cells expressing luciferase-tagged ATAD5 (AID 651632); also: nearly all actives have a fitted effect of over 15% in size
Outline: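 Luminescence read-out: after 16 hr compound exposure at 37C, ATAD5-luciferase HEK293T cells received Amplite, 30 min RT, then CCD imaging. A rise in signal marks genotoxic stress.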

[3] = qHTS assay for small molecule agonists of the p53 signaling pathway - cell viability (AID 651633; calls by dose curve; also: nearly all actives have a fitted effect of over 30% in size; also: potency is read from the fitted curve at half-maximal effect)
Outline: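 p53RE-bla cells, seeded at 4,000 per well and rested 5 h at 37 C/5% CO2, received compounds in DMSO for 16 h at 37 C. CellTiter-Glo was then added, and luminescence was read after 30 min at room temperature to gauge cytotoxicity.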

[4] = qHTS assay for small molecules that induce genotoxicity in human embryonic kidney cells expressing luciferase-tagged ATAD5 - cell viability (AID 651634; calls by dose curve; also: nearly all actives have a fitted effect of over 25% in size; also: potency is read from the fitted curve at half-maximal effect)
Outline: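 HEK293T ATAD5-luc cells, 2,000/well; compound 15.5 hr, 37C/5% CO2; CellTiter-Fluor 30 min, 37C; fluorescence read.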

[5] = qHTS assay for small molecule disruptors of the mitochondrial membrane potential - cell viability (AID 720634; calls by dose curve; also: nearly all actives have a fitted effect of over 20% in size; also: potency is read from the fitted curve at half-maximal effect)
Outline: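 Luminescence from CellTiter-Glo (ATP content) gave viability in HepG2 cells, read in the same wells as the MMP dye assay after 1 hr compound exposure at 37 C.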

[6] = qHTS assay for small molecule disruptors of the mitochondrial membrane potential (AID 720635); also: potency is read from the fitted curve at half-maximal effect
Outline: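 HepG2 cells (2,000/well) attached overnight at 37C, then took compound for 1 hr at 37C, 5% CO2. Mito-MPS dye was added for 30 min; fluorescence was read at 490/535 nm (monomers) and 540/590 nm (aggregates).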

[7] = qHTS assay to test for compound auto fluorescence at 590 nm (red) in HepG2 cells (AID 720674)
Outline: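 Compound auto-fluorescence is scored relative to Rose Bengal sodium, measured at 540/590 nm in live HepG2 cultures after 1 hr compound contact (37 C, 5% CO2).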

[8] = qHTS assay to test for compound auto fluorescence at 535 nm (green) in HepG2 cells (AID 720675)
[9] = qHTS assay to test for compound auto fluorescence at 460 nm (blue) in HEK293 cells (AID 720678)
Outline: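 HEK293 cells (2,000/well, medium with 10% dialyzed FBS) attached 4-5 hr, then exposed to compound overnight at 37C, 5% CO2. Blue fluorescence read at 405/460 nm, with triamterene as reference fluorophore.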

[10] = qHTS assay to test for compound auto fluorescence at 590 nm (red) in HEK293 cells (AID 720679)
Outline: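 HEK293 cells (2,000/well, 10% dialyzed FBS) attached 4-5 hr, then dosed with compound or DMSO and incubated overnight at 37C, 5% CO2. Red fluorescence read at 540/590 nm, Rose Bengal sodium as reference fluorophore.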

Structure (SMILES) | Potency [1] | Potency [2] | Potency [3] | Potency [4] | Potency [5] | Potency [6] | outcome [7] | Potency [8] | Potency [9] | outcome [10]
C[C@H](O)CN(C)C | inactive | inactive | inactive | inactive | inactive | inactive | inactive | inactive | inactive | inactive
CN(C)CCc1c[nH]c2ccc(Cn3cncn3)cc12 | inactive | inactive | inactive | inactive | inactive | inactive | inactive | inactive | – | inactive
CC(C)[N+]1(C)[C@@H]2CC[C@H]1CC(OC(=O)C(CO)c1ccccc1)C2 (stereo not given in full) | inactive | inactive | inactive | inactive | inactive | inactive | inactive | inactive | – | inactive
CCCCCCCCCCCC[n+]1ccc2ccccc2c1 | 26.6 µM (active) | inactive | 29.8 µM (active) | 7.5 µM (active) | inactive | 2.98 µM (active) | inactive | inactive | inactive | inactive
CCOC(=O)COc1ccc2c(=O)cc(-c3ccccc3)oc2c1 | inactive | inactive | inactive | inactive | inactive | 7.5 µM (active) | inactive | inactive | inactive | inactive
N[C@H](C(=O)O)[C@@H]1CC(Cl)=NO1 | 2.98 µM (active) | inactive | 13.3 µM (active) | inactive | inactive | inactive | inactive | inactive | – | inactive
CCOC(=O)Cc1ccc(-c2ccccc2)cc1 | inactive | inactive | inactive | inactive | inactive | inactive | inactive | inactive | inactive | inactive
CN(Cc1ccccc1)Cc1ccccc1 | inactive | inactive | inactive | inactive | inactive | inactive | inactive | inactive | inactive | inactive
CC(=O)Oc1cc(C(F)(F)F)ccc1C(=O)O | inactive | inactive | inactive | inactive | inactive | inactive | inactive | – | inactive | inactive
Cc1onc(-c2c(F)cccc2Cl)c1C(=O)N[C@@H]1C(=O)N2[C@@H]1SC(C)(C)[C@@H]2C(=O)O | inactive | inactive | inactive | inactive | inactive | inactive | inactive | inactive | – | inactive
CC(C)C[C@@H]1NC(=O)[C@H](CCCN)NC(=O)[C@H](C(C)C)NC(=O)[C@@H]2CCCN2C(=O)[C@@H](Cc2ccccc2)NC(=O)[C@H](CC(C)C)NC(=O)[C@H](CCCN)NC(=O)[C@H](C(C)C)NC(=O)[C@@H]2CCCN2C(=O)[C@@H](Cc2ccccc2)NC1=O (cyclo(V[Orn]L[dF]PV[Orn]L[dF]P)) | 1.88 µM (active) | inactive | 2.66 µM (active) | 2.98 µM (active) | 13.3 µM (active) | 0.237 µM (active) | inactive | inactive | inactive | inactive
S=C1NC=NC2N=CNC12 (stereo not given) | 3.44 µM (active) | inactive | 0.545 µM (active) | inactive | inactive | 4.86 µM (active) | inactive | inactive | inactive | inactive
CC(C)CCC[C@@H](C)[C@H]1CC[C@H]2[C@@H]3CC=C4C[C@@H](O)CC[C@]4(C)[C@H]3CC[C@]12C | inactive | inactive | inactive | inactive | inactive | inactive | inactive | inactive | inactive | inactive
O=C(O)COc1ccc(C(=O)c2cccs2)c(Cl)c1Cl | inactive | inactive | inactive | inactive | inactive | inactive | inactive | – | inactive | inactive
CNC(=O)C[C@@H](N)C(=O)N[C@@H](C(=O)N[C@@H]1C(=O)N2[C@@H]1SC(C)(C)[C@@H]2C(=O)O)c1ccc(O)cc1 | inactive | inactive | inactive | inactive | inactive | inactive | inactive | inactive | inactive | inactive
CCCCCCCCCCCCCCCCCCOCC(COP(=O)([O-])OCC[N+](C)(C)C)OC (stereo not given) | inactive | inactive | inactive | inactive | inactive | inactive | inactive | inactive | – | inactive
CC(C)=CCC/C(C)=C/CC/C(C)=C/CC/C(C)=C/CC1=C(C)C(=O)c2ccccc2C1=O | inactive | inactive | inactive | inactive | inactive | inactive and 13.3 µM (active) | inactive | inactive | inactive | inactive
NC(=O)CC[C@@H]1NC(=O)[C@H](Cc2ccccc2)NC(=O)[C@H](Cc2ccc(O)cc2)NC(=O)[C@@H](N)CSSC[C@@H](C(=O)N2CCC[C@H]2C(=O)N[C@@H](CCCN=C(N)N)C(=O)NCC(N)=O)NC(=O)[C@H](CC(N)=O)NC1=O | inactive | inactive | inactive | inactive | inactive | inactive | inactive | inactive | inactive | inactive
CC/C=C\C/C=C\C/C=C\C/C=C\C/C=C\CCCC(=O)O | inactive | inactive | inactive | inactive | inactive | inactive | inactive | inactive | inactive | inactive
O=S(=O)(O)CC(S)CS (stereo not given) | inactive | inactive | inactive | inactive | inactive | inactive | inactive | inactive | inactive | inactive

Structure (SMILES) | Potency [1] | Potency [2] | Potency [3] | Potency [4] | Potency [5] | Potency [6] | outcome [7] | Potency [8] | Potency [9] | outcome [10]
COC1[C@@H](O[C@@H]2O[C@H](C)[C@@H](O[C@H]3C[C@@](C)(O)[C@H](OC(=O)CC(C)C)[C@H](C)O3)[C@H](N(C)C)[C@H]2O)[C@@H](CC=O)C[C@@H](C)[C@@H](O)/C=C/C=C/C[C@@H](C)OC(=O)C[C@H]1OC(C)=O (stereo not given in full) | inactive | inactive | inactive | inactive | inactive | inactive | inactive | inactive | – | inactive
O=C1CCC/C=C\CCCCCCCCCC1 | inactive | inactive | inactive | inactive | inactive | 68.6 µM (active) | inactive | inactive | – | inactive
CC(C)=CCC/C(C)=C/CC/C(C)=C/CC/C=C(\C)CC/C=C(\C)CCC=C(C)C | inactive | inactive | inactive | inactive | inactive | inactive | inactive | – | inactive | inactive
CC(C)CCC[C@@H](C)[C@H]1CC[C@H]2[C@@H]3CC[C@@H]4C[C@H](O)CC[C@]4(C)[C@H]3CC[C@]12C | inactive | inactive | inactive | inactive | inactive | inactive | inactive | inactive | inactive | inactive
C/C=C/C1=C(C(=O)O)N2C(=O)[C@@H](NC(=O)[C@H](N)c3ccc(O)cc3)[C@H]2SC1 | inactive | inactive | inactive | inactive | inactive | inactive | inactive | inactive | – | inactive
CC1=C(/C=C/C(C)=C/C=C/C(C)=C/C=C/C=C(C)/C=C/C=C(C)/C=C/C2=C(C)CCCC2(C)C)C(C)(C)CCC1 | inactive | inactive | inactive | inactive | inactive | inactive | inactive | – | inactive | –
CO/N=C(\C(=O)N[C@@H]1C(=O)N2C(C(=O)[O-])=C(C[n+]3ccc(N)n3CCO)CS[C@H]12)c1csc(N)n1 | inactive | inactive | inactive | inactive | inactive | inactive | inactive | inactive | – | inactive
c1ccc(-n2cnnn2)cc1 | inactive | inactive | inactive | inactive | inactive | inactive | inactive | inactive | – | inactive
O=C(O)[C@H]1CN(C/C=C/P(=O)(O)O)CCN1 | inactive | inactive | inactive | inactive | inactive | inactive | inactive | – | inactive | inactive
CCOC(=O)[C@H](CCc1ccccc1)N[C@@H](C)C(=O)N1[C@H](C(=O)O)C[C@H]2CCCC[C@@H]21 | inactive | inactive | inactive | inactive | inactive | inactive | inactive | inactive | inactive | inactive
NC(=O)[C@H]1O[C@@H](O)[C@H](O)[C@@H](O)[C@@H]1O | inactive | inactive | inactive | inactive | inactive | inactive | inactive | inactive | – | inactive
CN1C(=O)C[C@@H](C(=O)N[C@@H](Cc2cnc[nH]2)C(=O)N2CCC[C@H]2C(N)=O)NC1=O | inactive | inactive | inactive | inactive | inactive | inactive | inactive | inactive | inactive | inactive
CCOc1ccc(S(=O)(=O)O)c2cccnc12 | inactive | inactive | inactive | inactive | inactive | inactive | inactive | inactive | inactive | inactive
FC(F)(F)C(F)(F)C(F)(F)C(F)(F)C(F)(F)F | inactive | inactive | inactive | inactive | inactive | inactive | inactive | inactive | – | inactive
O=c1[nH]c(=O)n([C@H]2C[C@H](O)[C@@H](CO)O2)cc1/C=C/Br | inactive | inactive | inactive | inactive | inactive | inactive | inactive | inactive | – | inactive
Cc1cc(=O)c(C(=O)N[C@@H](C(=O)N[C@@H]2C(=O)N3C(C(=O)O)=C(CSc4nnnn4C)CS[C@H]23)c2ccc(O)cc2)c[nH]1 | inactive | inactive | inactive | inactive | inactive | – | inactive | inactive | inactive | inactive
Cc1cc(Br)ccc1NC(=O)CCl | 8.63 µM (active) | inactive | 43.3 µM (active) | 54.5 µM (active) | inactive | – | inactive | inactive | – | inactive
C=C(Nc1ccc(OCC)cc1)Nc1ccc(OCC)cc1 | inactive | inactive | inactive | inactive | inactive | – | inactive | inactive | inactive | inactive
NC(=S)NS(=O)(=O)c1ccc(N)cc1 | inactive | inactive | inactive | inactive | – | inactive | inactive | inactive | inactive | inactive
CC[C@@H](C)[C@@H](N)C1=N[C@H](C(=O)N[C@@H](CC(C)C)C(=O)N[C@@H](CCC(=O)O)C(=O)N[C@@H](C(=O)N[C@@H]2CCCCNC(=O)[C@@H](CC(N)=O)NC(=O)[C@@H](CC(=O)O)NC(=O)[C@@H](Cc3cnc[nH]3)NC(=O)[C@@H](Cc3ccccc3)NC(=O)[C@@H]([C@H](C)CC)NC(=O)[C@@H](CCCN)NC2=O)[C@@H](C)CC)CS1 (X1-LE[d(aIle)][dK][dOrn][dI][dF][dH][dD][dN]; lactam 4-C) | inactive | inactive | inactive | inactive | inactive | – | inactive | inactive | inactive | inactive
